# Where a chain is given by its changes, count along the chain named.
# Key:
# Assay in all cases: yeast three-hybrid, YBZ-1, SC-Leu-His + 0.5 mM 3-AT, 4 days
# Details in all cases: tags: N-Gal4 AD-HA kept; label: inside an RPR1-promoter hybrid RNA with tandem MS2 sites; ssRNA
# [1] = biological target: PUM1 PUF domain R7-VTR (Homo sapiens, UniProt Q14671 828-1176, S1079V;N1080T;E1083R)
# Outline: (§1)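 The interaction score is the log change in how often each variant appears, from input to selection. Frequencies came from PCR-amplified, Illumina-sequenced repeat regions of Pumilio-1 PUF domain libraries grown in strain YBZ-1 (LexA–MS2 coat fusion, HIS3 reporter) alongside matching RNA elements. Input plates were SC-Leu and selection plates were SC-Leu-His + 0.5 mM 3-AT, each for four days, and the log2 calculation used a pseudocount of 1 where a variant was absent.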
# [2] = biological target: PUM1 PUF domain R7-RVT (Homo sapiens, UniProt Q14671 828-1176, S1079R;N1080V;E1083T)
# Outline: as §1
# [3] = biological target: PUM1 PUF domain R7-GCG (Homo sapiens, UniProt Q14671 828-1176, S1079G;N1080C;E1083G)
# Outline: as §1
# [4] = biological target: PUM1 PUF domain R1-NWG (Homo sapiens, UniProt Q14671 828-1176, S863N;R864W;Q867G)
# Outline: as §1
# [5] = biological target: PUM1 PUF domain R5-DWA (Homo sapiens, UniProt Q14671 828-1176, C1007D;R1008W;Q1011A)
# Outline: as §1
# [6] = biological target: PUM1 PUF domain R5-GHA (Homo sapiens, UniProt Q14671 828-1176, C1007G;R1008H;Q1011A)
# Outline: as §1
# [7] = biological target: PUM1 PUF domain R3-LFS (Homo sapiens, UniProt Q14671 828-1176, C935L;R936F;Q939S)
# Outline: as §1
# [8] = biological target: PUM1 PUF domain R5-RDK (Homo sapiens, UniProt Q14671 828-1176, C1007R;R1008D;Q1011K)
# Outline: as §1
# [9] = biological target: PUM1 PUF domain R4-VYG (Homo sapiens, UniProt Q14671 828-1176, N971V;H972Y;Q975G)
# Outline: as §1
# [10] = biological target: PUM1 PUF domain R2-EWS (Homo sapiens, UniProt Q14671 828-1176, N899E;Y900W;Q903S)
# Outline: as §1
# [11] = biological target: PUM1 PUF domain R5-EFD (Homo sapiens, UniProt Q14671 828-1176, C1007E;R1008F;Q1011D)
# Outline: as §1
# [12] = biological target: PUM1 PUF domain R5-CHQ (Homo sapiens, UniProt Q14671 828-1176, R1008H)
# Outline: as §1
# [13] = biological target: T1, PUM1 PUF domain R6-MYG (Homo sapiens, UniProt Q14671 828-1176, N1043M;Q1047G)
# T1 sequence: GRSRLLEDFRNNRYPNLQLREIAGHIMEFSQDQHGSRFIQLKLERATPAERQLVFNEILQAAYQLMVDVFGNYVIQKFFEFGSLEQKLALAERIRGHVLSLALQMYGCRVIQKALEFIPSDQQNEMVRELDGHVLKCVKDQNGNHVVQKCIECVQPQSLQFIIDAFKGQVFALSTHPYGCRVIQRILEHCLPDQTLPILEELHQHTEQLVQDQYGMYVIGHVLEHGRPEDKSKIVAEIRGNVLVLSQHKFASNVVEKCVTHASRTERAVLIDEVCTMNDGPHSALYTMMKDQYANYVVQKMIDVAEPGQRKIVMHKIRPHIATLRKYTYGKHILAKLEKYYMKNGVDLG
# Outline: as §1
# [14] = biological target: PUM1 PUF domain R8-KFR (Homo sapiens, UniProt Q14671 828-1176, N1122K;Y1123F;Q1126R)
# Outline: as §1
# [15] = biological target: PUM1 PUF domain R3-ASY (Homo sapiens, UniProt Q14671 828-1176, C935A;R936S;Q939Y)
# Outline: as §1
# [16] = biological target: T2, PUM1 PUF domain R6-RWS (Homo sapiens, UniProt Q14671 828-1176, N1043R;Y1044W;Q1047S)
# T2 sequence: T1 sequence with M216R, Y217W, G220S
# Outline: as §1
# [17] = biological target: PUM1 PUF domain R4-VNT (Homo sapiens, UniProt Q14671 828-1176, N971V;H972N;Q975T)
# Outline: as §1
# [18] = biological target: PUM1 PUF domain R5-RNI (Homo sapiens, UniProt Q14671 828-1176, C1007R;R1008N;Q1011I)
# Outline: as §1
# [19] = biological target: PUM1 PUF domain R8-KKT (Homo sapiens, UniProt Q14671 828-1176, N1122K;Y1123K;Q1126T)
# Outline: as §1
# [20] = biological target: PUM1 PUF domain R1-CGE (Homo sapiens, UniProt Q14671 828-1176, S863C;R864G;Q867E)
# Outline: as §1
# Chain of PUM1 PUF domain R4-VNT (Q14671 828-1176 N971V/H972N/Q975T): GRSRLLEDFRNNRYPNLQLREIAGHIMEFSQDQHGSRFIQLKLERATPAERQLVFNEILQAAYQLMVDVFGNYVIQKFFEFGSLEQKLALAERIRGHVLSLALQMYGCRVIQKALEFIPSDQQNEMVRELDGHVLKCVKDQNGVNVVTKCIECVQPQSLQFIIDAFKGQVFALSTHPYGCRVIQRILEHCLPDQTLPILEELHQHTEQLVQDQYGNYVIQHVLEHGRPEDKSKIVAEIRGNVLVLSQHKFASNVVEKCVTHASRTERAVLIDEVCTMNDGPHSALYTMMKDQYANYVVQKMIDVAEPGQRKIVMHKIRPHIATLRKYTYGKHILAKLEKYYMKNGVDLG
# Chain of PUM1 PUF domain R1-CGE (Q14671 828-1176 S863C/R864G/Q867E): as the sequence (Q14671 828-1176 N971V/H972N/Q975T) above, with S36C, R37G, Q40E, V144N, N145H, T148Q counted along it
# Chain of PUM1 PUF domain R7-GCG (Q14671 828-1176 S1079G/N1080C/E1083G): as the sequence (Q14671 828-1176 N971V/H972N/Q975T) above, with V144N, N145H, T148Q, S252G, N253C, E256G counted along it
# Chain of PUM1 PUF domain R7-RVT (Q14671 828-1176 S1079R/N1080V/E1083T): as the sequence (Q14671 828-1176 N971V/H972N/Q975T) above, with V144N, N145H, T148Q, S252R, N253V, E256T counted along it
# Chain of PUM1 PUF domain R7-VTR (Q14671 828-1176 S1079V/N1080T/E1083R): as the sequence (Q14671 828-1176 N971V/H972N/Q975T) above, with V144N, N145H, T148Q, S252V, N253T, E256R counted along it
sequence,measurement,setting,value
GGCUAGAACUAGUGGAUCCCCCGGCGCCCGGCGGCUCGAGCCCGGGUAAGUUUAAAUAGUCUGCAUGCCGCCGGGCGCCAUGCCUGCAGGUCGACUCUAGAAAACAUG,binding signal,[1],3.74 log2 enrichment (interaction score)
same,binding signal,[2],2.57 log2 enrichment (interaction score)
same,binding signal,[3],3.64 log2 enrichment (interaction score)
GGCUAGAACUAGUGGAUCCCCCGGCGCCCGGCGGCUCGAGCCCGGGUAAGUGUAAAUUGUCUGCAUGCCGCCGGGCGCCAUGCCUGCAGGUCGACUCUAGAAAACAUG,binding signal,[4],5.42 log2 enrichment (interaction score)
GGCUAGAACUAGUGGAUCCCCCGGCGCCCGGCGGCUCGAGCCCGGGUAAGUGUUAAUAGUCUGCAUGCCGCCGGGCGCCAUGCCUGCAGGUCGACUCUAGAAAACAUG,binding signal,[5],5.07 log2 enrichment (interaction score)
same,binding signal,[6],2.33 log2 enrichment (interaction score)
GGCUAGAACUAGUGGAUCCCCCGGCGCCCGGCGGCUCGAGCCCGGGUAAGUGUAAUUAGUCUGCAUGCCGCCGGGCGCCAUGCCUGCAGGUCGACUCUAGAAAACAUG,binding signal,[7],4.38 log2 enrichment (interaction score)
GGCUAGAACUAGUGGAUCCCCCGGCGCCCGGCGGCUCGAGCCCGGGUAAGUGUGAAUAGUCUGCAUGCCGCCGGGCGCCAUGCCUGCAGGUCGACUCUAGAAAACAUG,binding signal,[5],4.75 log2 enrichment (interaction score)
same,binding signal,[6],3.2 log2 enrichment (interaction score)
same,binding signal,[8],4.56 log2 enrichment (interaction score)
GGCUAGAACUAGUGGAUCCCCCGGCGCCCGGCGGCUCGAGCCCGGGUAAGUGUAGAUAGUCUGCAUGCCGCCGGGCGCCAUGCCUGCAGGUCGACUCUAGAAAACAUG,binding signal,[9],5.26 log2 enrichment (interaction score)
GGCUAGAACUAGUGGAUCCCCCGGCGCCCGGCGGCUCGAGCCCGGGUAAGUGUAAAAAGUCUGCAUGCCGCCGGGCGCCAUGCCUGCAGGUCGACUCUAGAAAACAUG,binding signal,[10],6.34 log2 enrichment (interaction score)
GGCUAGAACUAGUGGAUCCCCCGGCGCCCGGCGGCUCGAGCCCGGGUAAGUGUAAAGAGUCUGCAUGCCGCCGGGCGCCAUGCCUGCAGGUCGACUCUAGAAAACAUG,binding signal,[10],4.8 log2 enrichment (interaction score)
GGCUAGAACUAGUGGAUCCCCCGGCGCCCGGCGGCUCGAGCCCGGGUAAGUGUAAAUAGUCUGCAUGCCGCCGGGCGCCAUGCCUGCAGGUCGACUCUAGAAAACAUG,binding signal,[11],4.36 log2 enrichment (interaction score)
same,binding signal,[5],1.76 log2 enrichment (interaction score)
same,binding signal,[6],3.68 log2 enrichment (interaction score)
same,binding signal,[12],2.46 log2 enrichment (interaction score)
same,binding signal,[13],4.1 log2 enrichment (interaction score)
same,binding signal,[14],6.77 log2 enrichment (interaction score)
same,binding signal,[15],2.58 log2 enrichment (interaction score)
same,binding signal,[7],3.98 log2 enrichment (interaction score)
same,binding signal,[16],6.05 log2 enrichment (interaction score)
GGCUAGAACUAGUGGAUCCCCCGGCGCCCGGCGGCUCGAGCCCGGGUAAGUGUACAUAGUCUGCAUGCCGCCGGGCGCCAUGCCUGCAGGUCGACUCUAGAAAACAUG,binding signal,[17],0.69 log2 enrichment (interaction score)
GGCUAGAACUAGUGGAUCCCCCGGCGCCCGGCGGCUCGAGCCCGGGUAAGUGUCAAUAGUCUGCAUGCCGCCGGGCGCCAUGCCUGCAGGUCGACUCUAGAAAACAUG,binding signal,[5],2.25 log2 enrichment (interaction score)
same,binding signal,[18],3.78 log2 enrichment (interaction score)
GGCUAGAACUAGUGGAUCCCCCGGCGCCCGGCGGCUCGAGCCCGGGUAAGUGUAAGUAGUCUGCAUGCCGCCGGGCGCCAUGCCUGCAGGUCGACUCUAGAAAACAUG,binding signal,[7],6.56 log2 enrichment (interaction score)
GGCUAGAACUAGUGGAUCCCCCGGCGCCCGGCGGCUCGAGCCCGGGUAAGCGUAAAUAGUCUGCAUGCCGCCGGGCGCCAUGCCUGCAGGUCGACUCUAGAAAACAUG,binding signal,[19],3.48 log2 enrichment (interaction score)
GGCUAGAACUAGUGGAUCCCCCGGCGCCCGGCGGCUCGAGCCCGGGUAAGUGUAUAUAGUCUGCAUGCCGCCGGGCGCCAUGCCUGCAGGUCGACUCUAGAAAACAUG,binding signal,[17],2.54 log2 enrichment (interaction score)
GGCUAGAACUAGUGGAUCCCCCGGCGCCCGGCGGCUCGAGCCCGGGUAAGUGUAAAUGGUCUGCAUGCCGCCGGGCGCCAUGCCUGCAGGUCGACUCUAGAAAACAUG,binding signal,[20],3.82 log2 enrichment (interaction score)
